Screens (PubChem BioAssay)
HT1080NT lethal: kills 2HG-producing HT-1080-NT fibrosarcoma cells; Potency, µM (top dose mostly 46.1 µM), hits mostly cytotoxic; 360,000 compounds, 1.6% hits; HT-1080-NT fibrosarcoma viability, CellTiter-Glo ATP luminescence, 48 h;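 note: NT is the 2HG producing partner of a matched IDH1 knockdown line; nearly all actives have a fitted effect of over 55% in size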
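A 48-hour cytotoxicity screen used HT-1080-NT cells plated 2 hours before compound delivery. ATP-based CellTiter-Glo luminescence measured viability, normalized to DMSO and no-cell controls.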
KB-V1 cytotox: KB-V1 MDR subline cytotoxicity; Potency, µM (doses to about 46.1 µM), actives largely listed as cytotoxic; KB-V1 MDR cells viability, CellTiter-Glo, 72 h; AID 1347076; 400,000 compounds, 3.4% hits; note: nearly all actives have a fitted effect of over 60% in size
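qHTS viability screen in drug-selected KB-V1 MDR cells: 72 h compound treatment at 37 degrees C, ATP luminescence end point.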
MCF10A rerep: DNA re-replication induction in MCF 10a cells. AID 624296. Potency, µM (series often up to 46.1 µM), usual class: activators. 350,000 compounds, 2.9% hits. MCF 10A DNA re-replication, Hoechst nuclear intensity, 48 h; note: nearly all actives have a fitted effect of over 50% in size
KB-3-1 cytotox: KB-3-1 parental cell cytotoxicity; KB-3-1 viability, CellTiter-Glo ATP luminescence, 72 h; Potency, µM (doses to about 46.1 µM), hits mostly cytotoxic; 400,000 compounds, 1.4% hits; note: nearly all actives have a fitted effect of over 60% in size
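Here the drug-naive KB-3-1 line serves as comparator for MDR sub-line selectivity; cells received compound titrations, 72 h at 37 °C, then CellTiter-Glo readout.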
SW480 rerep: DNA re-replication induction in SW480 cells | 340,000 compounds, 1.8% hits | Potency, µM (titrated, usually from 46.1 µM), usual class: activators | SW480 DNA re-replication, Hoechst DNA content imaging, 48 h; note: nearly all actives have a fitted effect of over 55% in size
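Compounds, transferred as 23 nL by pin tool, were incubated with cells for 48 hr; DNA content per nucleus was then quantified by Hoechst staining and fluorescence plate imaging.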
HT1080 IDH1KD tx: kills HT-1080 cells with IDH1 knockdown | HT-1080 IDH1 knockdown viability, ATP luminescence, 48 h | Potency, µM (highest dose often 46.1 µM), actives largely listed as cytotoxic | 360,000 compounds, 2% hits | AID 686971
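Assay cells: HT-1080 with IDH1 knockdown, 750 per well, RPMI/5% FBS. Exposure: 48 h at 37 °C following 2 h pre-incubation. Read: CellTiter-Glo luminescence; fitted concentration-response, curve class assigned.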
A number is an active result; [ ] = another dose, or the depositor's remark. Most compounds without a hit are left out; they make up all but 8% or so of the library. Calls come from the whole dose curve; as a rule, active = well fitted curve in the direction sought with a large enough effect; inconclusive = small, poorly fitted or top-dose-only effect, or another doubt; inactive = no such curve, though single readings can be large; an effect the other way counts as inactive or inconclusive.

`CC(=O)NC1CC2CCCC(C1)N2C(=O)Nc1ccccc1` (configuration not stated) gave HT1080NT lethal inactive, KB-V1 cytotox inactive, MCF10A rerep inactive, KB-3-1 cytotox inactive, SW480 rerep inactive and HT1080 IDH1KD tx inactive.
`Cc1ccc(C)c(OCc2cc(C(=O)NC(C)c3cnn(C)c3)no2)c1` (configuration not stated) gave HT1080NT lethal inactive, KB-V1 cytotox inactive, MCF10A rerep inactive, KB-3-1 cytotox inactive, SW480 rerep inactive and HT1080 IDH1KD tx inactive.
Screening Cc1cccc(-c2ocnc2C(=O)Nc2ccccc2NC(=O)c2ccccn2)c1 returned HT1080NT lethal 18µM, KB-V1 cytotox inconclusive, MCF10A rerep inconclusive, KB-3-1 cytotox inactive, SW480 rerep inactive and HT1080 IDH1KD tx inconclusive.
For CC(=O)Nc1ccc(/C(C)=N/NC(=O)c2ccc(COc3ccccc3Cl)o2)cc1 the results were HT1080NT lethal inactive, KB-V1 cytotox inactive, MCF10A rerep inactive, KB-3-1 cytotox inactive, SW480 rerep inactive and HT1080 IDH1KD tx inactive.
`COc1cccc(/C=N/Nc2ncnc3c2ncn3Cc2ccccc2)c1O` gave HT1080NT lethal inactive, KB-V1 cytotox 0.52µM, MCF10A rerep inconclusive, KB-3-1 cytotox inconclusive, SW480 rerep inconclusive and HT1080 IDH1KD tx inconclusive.
`O=c1cc(N2CCN(Cc3ccccc3)CC2)[nH]c(=O)n1Cc1ccc(F)cc1` gave HT1080NT lethal inactive[9.24 µM], KB-V1 cytotox inactive, MCF10A rerep inactive, KB-3-1 cytotox inactive, SW480 rerep inactive and HT1080 IDH1KD tx inactive.
CC1(C)C2([N+](=O)[O-])CN(CCO)CC1([N+](=O)[O-])CN(CCO)C2 was read as HT1080NT lethal inactive, KB-V1 cytotox inactive, MCF10A rerep inactive, KB-3-1 cytotox inactive, SW480 rerep inactive and HT1080 IDH1KD tx inactive.
For COC(=O)N/C(C)=C1/NC(=O)c2ccccc2C(c2ccccc2)N1 (configuration not stated) the results were HT1080NT lethal inactive, KB-V1 cytotox inactive, MCF10A rerep inactive, KB-3-1 cytotox inactive, SW480 rerep inactive and HT1080 IDH1KD tx inactive.
Screening O=c1[nH]cc(N2CCCCCC2)c(=O)[nH]1 returned HT1080NT lethal inactive, KB-V1 cytotox inactive, MCF10A rerep inconclusive, KB-3-1 cytotox inactive, SW480 rerep inactive and HT1080 IDH1KD tx inactive.
COc1cc(C(=O)OCC(=O)c2cc(C)n(C)c2C)cc(OC)c1OC was read as HT1080NT lethal inconclusive, KB-V1 cytotox 5.2µM, MCF10A rerep inconclusive, KB-3-1 cytotox inconclusive, SW480 rerep inconclusive and HT1080 IDH1KD tx inconclusive.
`CCOc1ccc(C(=O)Nc2ccc(NC(=O)c3ccco3)c(Cl)c2)cc1Br` gave HT1080NT lethal inconclusive, KB-V1 cytotox inactive, MCF10A rerep 5.8µM, KB-3-1 cytotox inactive, SW480 rerep inactive and HT1080 IDH1KD tx inconclusive.
`O=C(CCCn1c(=S)[nH]c2ccc(Br)cc2c1=O)N1CCN(c2ccccn2)CC1` gave HT1080NT lethal inactive, KB-V1 cytotox 2.91µM, MCF10A rerep inconclusive, KB-3-1 cytotox inactive, SW480 rerep inconclusive and HT1080 IDH1KD tx inactive.
Screening COC(=O)c1cccc(Nc2ncnc3sccc23)c1 returned HT1080NT lethal inactive, KB-V1 cytotox inactive, MCF10A rerep inactive, KB-3-1 cytotox inactive, SW480 rerep inactive and HT1080 IDH1KD tx inactive.
Clc1ccc2c(c1)c1cc(Cl)ccc1n2CN1CCOCC1 was read as HT1080NT lethal inconclusive, KB-V1 cytotox inactive, MCF10A rerep inconclusive, KB-3-1 cytotox inconclusive, SW480 rerep inactive and HT1080 IDH1KD tx inconclusive.
Screening COc1cccc(COC(=O)c2ccc(S(=O)(=O)N3CCC(C)CC3)cc2)c1OC returned HT1080NT lethal inactive, KB-V1 cytotox inactive, MCF10A rerep inconclusive, KB-3-1 cytotox inactive, SW480 rerep inactive and HT1080 IDH1KD tx inactive.
Cc1cnc(C(=O)Nc2ccc(OC(F)(F)F)cc2)cn1 was read as HT1080NT lethal inactive, KB-V1 cytotox inconclusive, MCF10A rerep inactive, KB-3-1 cytotox 15µM, SW480 rerep inactive and HT1080 IDH1KD tx inactive.
Screening CC1(C)CC2(C)OC(=N)C1(C#N)C2(C#N)C#N (configuration not stated) returned HT1080NT lethal inconclusive, KB-V1 cytotox inactive, MCF10A rerep 23µM, KB-3-1 cytotox inactive, SW480 rerep inactive and HT1080 IDH1KD tx inconclusive.
`COc1cccc2c1C(CO)N1C(C#N)C3CC(C(=O)O)C(C1C2)N3C` (configuration not stated) gave HT1080NT lethal inactive, KB-V1 cytotox 0.21µM, MCF10A rerep inactive, KB-3-1 cytotox 0.026µM, SW480 rerep 0.92µM and HT1080 IDH1KD tx inconclusive.
`O=C(CN(C(=O)CSc1nc2ccccc2o1)c1cccc(F)c1)NC1CCCCC1` gave HT1080NT lethal inactive, KB-V1 cytotox inactive, MCF10A rerep inactive, KB-3-1 cytotox inactive, SW480 rerep inactive and HT1080 IDH1KD tx inactive.
CC(=O)Nc1ccc(NC2=Nc3ccccc3N3C2=Nc2c(c(C)nn2-c2ccccc2)C3c2ccccc2)cc1 (configuration not stated) was read as HT1080NT lethal inactive, KB-V1 cytotox inconclusive, MCF10A rerep inconclusive, KB-3-1 cytotox 8.2µM, SW480 rerep inconclusive and HT1080 IDH1KD tx inactive.
O=C(CSc1nc2ccccc2c(=O)[nH]1)Nc1ccc(C(=O)O)cc1 was read as HT1080NT lethal inactive, KB-V1 cytotox inactive, MCF10A rerep inactive, KB-3-1 cytotox inactive, SW480 rerep inactive and HT1080 IDH1KD tx inactive.
Screening O=C(NNC(=S)Nc1ccc(Br)cc1)c1ccc(N2CCOCC2)c([N+](=O)[O-])c1 returned HT1080NT lethal inactive, KB-V1 cytotox inactive, MCF10A rerep inconclusive, KB-3-1 cytotox inactive, SW480 rerep inactive and HT1080 IDH1KD tx inactive.
`CN1/C(=C\C=[N+](C)c2ccccc2)C(C)(C)c2ccccc21` gave HT1080NT lethal 7.1µM, KB-V1 cytotox inactive, MCF10A rerep inactive, KB-3-1 cytotox 3.3µM, SW480 rerep inactive and HT1080 IDH1KD tx inconclusive.
For COc1ccc(NC2CCCN(C(=O)C3=NNC(=O)CC3)C2)cc1 (configuration not stated) the results were HT1080NT lethal inactive, KB-V1 cytotox inactive, KB-3-1 cytotox inactive and HT1080 IDH1KD tx inactive.
`O=C(CSc1nnc(-c2cccs2)n1-c1cccc(Cl)c1)c1cccc2c1OCCO2` gave HT1080NT lethal inactive, KB-V1 cytotox 8.2µM, MCF10A rerep inactive, KB-3-1 cytotox inactive, SW480 rerep inactive and HT1080 IDH1KD tx inactive.
Cc1ccccc1C(=O)NC(=S)Nc1ccccc1C(F)(F)F was read as HT1080NT lethal inactive, KB-V1 cytotox inactive, MCF10A rerep inactive, KB-3-1 cytotox inactive, SW480 rerep inactive and HT1080 IDH1KD tx inactive.
Screening CCOC(=O)C1(Cc2cccc(F)c2)CCN(CCCn2cccn2)CC1 returned HT1080NT lethal inactive, KB-V1 cytotox inactive, MCF10A rerep inactive, KB-3-1 cytotox inactive, SW480 rerep inactive and HT1080 IDH1KD tx inactive.
Nn1c(=O)[nH]c2ccccc2c1=O was read as HT1080NT lethal inactive, KB-V1 cytotox inactive, MCF10A rerep inactive, KB-3-1 cytotox inactive, SW480 rerep inactive and HT1080 IDH1KD tx inactive.
For CN(C)c1ccc(/C=C/c2ccnc3ccc4ccccc4c23)cc1 the results were KB-V1 cytotox inactive and KB-3-1 cytotox 1.6µM.
